# High-throughput results (PubChem)
# NR1D1 modulator: modulators of human Rev-erb alpha DNA binding | Rev-erbα–FITC-DNA binding, fluorescence polarization, 90 min | P20393 | 370,000 tested, 0.79% active | activity, % at 10 µM;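 active = activity above about 14%, limit read from the data; passing the limit was not always enough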;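 also: 0% = DMSO wells with 35 nM protein and 100% = DMSO wells with 750 nM protein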
# Target sequence (P20393 whole entry, looked up): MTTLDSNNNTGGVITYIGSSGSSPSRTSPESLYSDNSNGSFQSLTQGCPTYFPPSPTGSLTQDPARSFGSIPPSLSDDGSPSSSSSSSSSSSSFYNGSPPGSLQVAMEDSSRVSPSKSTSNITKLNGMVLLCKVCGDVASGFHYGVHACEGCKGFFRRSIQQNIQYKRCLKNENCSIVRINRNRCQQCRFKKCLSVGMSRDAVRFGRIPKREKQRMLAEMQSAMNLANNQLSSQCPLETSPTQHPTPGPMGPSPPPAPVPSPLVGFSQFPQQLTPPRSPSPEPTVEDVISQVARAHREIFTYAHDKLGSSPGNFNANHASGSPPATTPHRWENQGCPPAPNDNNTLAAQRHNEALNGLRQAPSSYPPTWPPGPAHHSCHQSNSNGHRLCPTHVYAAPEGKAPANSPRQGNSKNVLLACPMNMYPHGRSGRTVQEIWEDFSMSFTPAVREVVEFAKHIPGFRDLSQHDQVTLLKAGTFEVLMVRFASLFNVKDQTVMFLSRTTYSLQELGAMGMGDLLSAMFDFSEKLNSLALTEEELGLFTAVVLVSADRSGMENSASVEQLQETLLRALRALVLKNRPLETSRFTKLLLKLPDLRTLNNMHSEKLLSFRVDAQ
# PKA-R2B activ: activates the human PKA-R2B holoenzyme complex; P22694+P31323; PKA-R2B holoenzyme dissociation, Cy5-IP20 fluorescence polarization; R2B truncated from residue 108, S112A mutant; 0% DMSO only, 100% 113 µM cGMP; activation, % at 11.4 µM; 340,000 tested, 0.079% active; AID 504700;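 active = activation above a cutoff set at the mean over all compounds plus 3 SD, cut at about 18% in these data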;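 also: higher means more holoenzyme dissociation and a rise in polarization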
# PKA-R1A activ: activates the PKA-R1A holoenzyme complex; P00514+P68181; PKA-R1A dissociation, Cy5-IP20 fluorescence polarization; scaled: DMSO 0%, 113 µM cGMP 100%; activation, % at 11.4 µM; 340,000 tested, 0.083% active; AID 504707;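 active = percent activation above the mean of all tested compounds plus 3 SD, cut at about 19% in these data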;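 also: higher means more PKAc released from R1A so a rise in polarization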
# PG9 binder: small molecules binding HIV-1 gp120 antibody PG9; AID 624416; inhibition, % at 6.7 µM; 360,000 tested, 0.43% active; TR-FRET gp120-PG9 antibody binding; in the data active = inhibition above about 8.5%
# PG9 bind confirm: confirmation of small molecules binding HIV-1 gp120 antibody PG9; shares compounds with PG9 binder; TR-FRET PG9 antibody binding, biochemical; inhibition, % at 6.7 µM; 1,500 tested, 90% active; AID 651571; in the data active = inhibition above about 9%
# PGV04 counter: binds control antibody PGV04 in PG9 binder counter-screen. shares compounds with PG9 binder. TR-FRET PGV04 antibody-gp120 binding, biochemical. inhibition, % at 6.7 µM. 1,500 tested, 95% active. AID 651604; in the data active = inhibition above about 9.5%
# PG9 binder DR: PG9 antibody binding, dose response; IC50, µM; shares compounds with PG9 binder; TR-FRET PG9 antibody-gp120 binding inhibition; 95 tested, under 10 active; in the data active = IC50 below about 10 µM
# PGV04 DR counter: PGV04 binding, dose response counter-screen; shares compounds with PG9 binder; 95 tested, 20% active; TR-FRET binding to control antibody PGV04; IC50, µM
# PG126 DR counter: binds control antibody PG126 in PG9 counter-screen | shares compounds with PG9 binder | TR-FRET binding to antibody PG126, counterscreen | IC50, µM | 95 tested, 20% active | AID 651939
# Active calls of the source: *; i = inactive; . = no result shown. An excerpt weighted towards active compounds, which were near 1.2% of everything screened. Rule as the data show it, unless noted: active = IC50 below about 9 µM; inactive = the rest.
SMILES,NR1D1 modulator,PKA-R2B activ,PKA-R1A activ,PG9 binder,PG9 bind confirm,PGV04 counter,others
COc1ccc(Cl)cc1-c1n[nH]c(=S)o1,3.3,4.9,5.9,37.2*,35.9*,47.9*,
O=C(O)CCC(=O)N1CCN(c2nc(-c3ccccc3Cl)c3cc(Br)ccc3n2)CC1,-2.2,-5.6,-5.9,10.7*,15.7*,23.4*,
CCc1cc2c3c(c(=O)oc2cc1O)CCCC3,-3.6,-6.2,-0.7,-0.2,.,.,
Cc1cccc(NC(=O)CSc2nc3nc4c(cc3c(=O)n2-c2ccccc2)CCCC4)c1,22.0,-10.6,-5.8,29.0*,25.0*,38.7*,
Cc1ccc(C(=O)/C=C/c2c[nH]c3ccccc23)cc1,7.6,-1.6,3.7,-2.7,.,.,
Fc1ccc(-c2nnn3c2nc(NCc2ccccc2)c2ccccc23)cc1,16.9,-6.2,-9.6,-0.1,.,.,
CCCCCCN1CCS(=O)(=O)N(Cc2ccc(Cl)cc2)C(C(=O)OC)C1 (stereo not given),2.4,.,.,.,.,.,
Cc1ccc2nc(NC(=O)CN3CCN(c4ccccn4)CC3)sc2c1,-1.3,-3.7,-5.9,-2.4,.,.,
Cc1cc(C)c2c(=N)c3ccccc3n(CCCCCCCCn3c4ccccc4c(=N)c4c(C)cc(C)nc43)c2n1,-28.0,-4.2,-8.4,9.7*,28.0*,33.0*,
O=C(Nc1ccc(F)cc1)c1cc(-c2ccccn2)nc2c(Cl)cccc12,4.9,-16.0,-6.6,18.5*,32.6*,69.2*,
Cc1ccc2c(n1)sc1c(N)ncnc12,-1.8,-12.0,-5.2,23.6*,21.7*,31.9*,
COc1ccc2cc(Br)ccc2c1CC(=O)NC(C)(C)C,4.9,-5.5,-4.4,12.8*,20.9*,24.9*,
CCCOc1ccc(C(CC(=O)O)NC(=O)c2sc3ccccc3c2Cl)cc1 (stereo not given),-1.0,-12.4,4.4,10.6*,14.8*,20.7*,
CSc1nc(SCC(=O)NCc2ccco2)c2c3c(sc2n1)COC(C)(C)C3,-2.2,-6.1,0.5,-0.7,.,.,
Oc1c(Cl)cc(Cl)c(Cl)c1CN1CCOCC1,5.0,2.1,-4.8,-0.8,.,.,
Cc1ccc(Cn2c(C3CCCN3c3nc(-c4cc(Cl)c(N)c(Cl)c4)cs3)nc3cc(Cl)c(Cl)cc32)cc1 (stereo not given),-4.2,-2.3,-1.4,9.7*,13.9*,22.4*,
Cc1cccc(-n2c(SCC(N)=O)nc3c(c2=O)C2(CCCC2)Cc2ccccc2-3)c1,-3.5,-16.6,-0.9,18.7*,20.4*,25.5*,
N#CCCSc1ncnc2c1oc1ccccc12,1.5,1.7,-1.2,20.2*,46.1*,57.3*,
COc1ccc(C(=O)COC(=O)CCN=C2NS(=O)(=O)c3ccccc32)c(OC)c1,2.5,0.9,-0.2,16.9*,31.0*,44.7*,
COCc1cc(C)n(CC(=O)Nc2ccc(Cl)cc2Cl)c(=O)c1C#N,-2.4,-7.1,-7.8,8.8*,8.2,7.9,PG9 binder DR=i;PGV04 DR counter=i;PG126 DR counter=i
Cn1c(=S)[nH]c2c(c1=O)C(C)(C)Cc1ccccc1-2,-4.5,-7.3,6.4,17.1*,11.2*,11.3*,
CC(C)CCNC(=O)NC(=O)COC(=O)c1cc(S(=O)(=O)N2CCOCC2)ccc1N1CCCCC1,14.5,-13.4,8.2,31.8*,27.6*,45.5*,
COCCCNC(=O)CCn1c(=O)c2ccccc2n(Cc2cccc([N+](=O)[O-])c2)c1=O,-6.5,-5.6,-9.9,-1.0,.,.,
NC(=O)c1ccc(NC(=O)CNC(=O)c2sc3ccccc3c2Cl)cc1,7.6,-5.6,-11.1,18.4*,22.0*,27.9*,
CC(=O)Nc1ccc(CNc2nc(NC(C)C)nc3cc(-c4ccccc4)sc23)cc1,-1.5,.,.,-0.8,.,.,
CC1CCCC(NC(=O)COC(=O)c2ccc3ccccc3n2)C1C (stereo not given),-5.1,3.2,5.2,15.1*,24.3*,31.6*,
